# Results published in PubChem BioAssay AID2680 (National Center for Advancing Translational Sciences (NCATS), 2010).
# Some of the results follow. Inconclusive results are not listed. Active and inactive are the calls of the source. Calls follow the shape of the dose curve; as a rule, active = well fitted inhibition curve with a large enough effect; inconclusive = small, poorly fitted or top-dose-only effect; inactive = no such curve, though single readings can be large or run the other way.
# Biological target: Glutathione-independent formaldehyde dehydrogenase (Pseudomonas putida) (UniProt P46154)
# Assay: Counterscreen for JMJD2E Inhibitors: qHTS Assay for Inhibitors of Formaldehyde Dehydrogenase (FDH)
# Details: FDH enzyme assay, NADH fluorescence kinetic; series mostly up to 56.7 µM; activity, negative = inhibition: at the top concentration
# Description: This assay is a counterscreen for a related assay for inhibitors of JMJD2E. See AID 2147 for details. The JMJD2E assay utilized an FDH-coupled protocol. To screen for false positive results in the primary assay due to inhibition of the formaldehyde dehydrogenase coupled enzyme, an FDH-only assay was run using FDH as the enzyme (0.000025 U/uL final concentration) and 10 uM formaldehyde and 0.25 mM NAD+ as the substrate, and following the same fluidic protocol as described in AID 2147 for the coupled HTS assay. Actives in this assay are likely false positives of the primary HTS.
# Assay is initiated by dispensing 3 uL of enzyme solution (4/3x final concentration) into a 1,536-well assay plate using a nanoliter solenoid-based dispenser (Beckman-Coulter, Fullerton, CA). After pintool transfer of compound solution, the assay plate is incubated at room temperature for 10 minutes, followed by a 1 uL addition of 4x substrate solution to initiate the reaction (final assay volume of 4 uL). The plate is then manually transferred into the ViewLux reader for kinetic measurements.
# Sequence of Glutathione-independent formaldehyde dehydrogenase (Pseudomonas putida) (P46154 whole entry, looked up): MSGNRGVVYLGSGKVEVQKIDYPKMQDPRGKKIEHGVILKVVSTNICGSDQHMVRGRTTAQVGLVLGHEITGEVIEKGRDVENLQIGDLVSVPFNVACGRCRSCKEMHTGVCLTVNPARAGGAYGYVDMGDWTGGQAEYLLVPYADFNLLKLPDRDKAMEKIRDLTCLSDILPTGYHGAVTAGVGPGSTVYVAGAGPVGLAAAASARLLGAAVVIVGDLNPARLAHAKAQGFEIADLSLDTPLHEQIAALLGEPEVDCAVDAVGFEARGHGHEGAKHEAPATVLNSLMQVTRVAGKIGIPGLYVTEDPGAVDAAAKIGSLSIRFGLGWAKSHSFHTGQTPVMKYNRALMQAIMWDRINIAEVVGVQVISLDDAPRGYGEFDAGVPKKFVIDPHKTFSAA
SMILES,"activity, negative = inhibition",Potency
Oc1cccc2cc(-c3ccncc3)cnc12,-18.2% (inactive),
O=C1CC(Sc2ncn[nH]2)C(=O)N1c1ccccc1 (configuration not stated),,0.316 µM (active)
Cc1ccc(N2C(=O)CC(Sc3ncn[nH]3)C2=O)cc1 (configuration not stated),,0.316 µM (active)
Nc1ccc(Nc2cc(O)c3ncccc3c2)cc1,-9.09% (inactive),
Oc1c(CN2CCCC2)cc(COCc2ccccc2)c2cccnc12,-18.2% (inactive),
Oc1ccc(/C=C/c2c(F)cccc2F)c2cccnc12,-18.2% (inactive),
COc1ccc(Cl)cc1CSc1ncn[nH]1,,0.316 µM (active)
